In PubChem BioAssay (NCI):
The panel holds about 79,000 compounds, 15% with a hit somewhere; the sample as a whole holds those more often. Unmarked numbers belong to inactive results. Activity calls are given as the source filed them. Cut-off read from the data, not from the text of the source: active = growth inhibition above about 70%; inactive = the rest.

Key:
[1] = NCI Yeast Anticancer Drug Screen. Data for the rad50 strain (AID 155);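 note: 0% = growth of vehicle-only cultures of the same strain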; settings: S. cerevisiae rad50 strain growth inhibition, hits give high values
Outline: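 A DNA repair-deficient yeast mutant serves as the test organism; compound-induced growth inhibition is calculated against vehicle-treated cells.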

[2] = NCI Yeast Anticancer Drug Screen. Data for the mec2-1 strain (AID 157); settings: S. cerevisiae mec2-1 strain, hits give high values
Outline: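 Each compound was tested on mec2-1 yeast, a strain altered in DNA damage repair or cell cycle control. Growth inhibition is reported relative to vehicle.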

[3] = NCI Yeast Anticancer Drug Screen. Data for the sgs1 mgt1 strain (AID 161);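 note: 0% = growth of cultures given vehicle only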; settings: S. cerevisiae sgs1 mgt1 strain, hits give high values
Outline: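 Test agents were incubated with a DNA-repair-mutant yeast strain. Growth was then read and compared against vehicle-treated controls.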

[4] = NCI Yeast Anticancer Drug Screen. Data for the cln2 rad14 strain (AID 165);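 note: 0% = growth equal to vehicle treated cultures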; settings: S. cerevisiae cln2 rad14 strain, hits give high values
Outline: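 Test compounds were added to cln2 rad14 yeast cultures; inhibition of growth was then determined by comparison with vehicle treatment.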

[5] = NCI Yeast Anticancer Drug Screen. Data for the bub3 strain (AID 167); settings: S. cerevisiae bub3 mutant strain, hits give high values
Outline: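 Inhibition values come from growth of compound-treated mutant yeast normalised to vehicle-treated controls.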

[6] = NCI Yeast Anticancer Drug Screen. Data for the mlh1 rad18 strain (AID 175); settings: S. cerevisiae mlh1 rad18 strain growth inhibition, hits give high values
Outline: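 Inhibition values reflect reduced growth of mutant yeast versus vehicle-treated controls following compound exposure; the mutations affect DNA damage repair.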

[7] = at 5.0 µM (retest, dose inferred, filed as 0.5)
[8] = at 50.0 µM (retest, dose inferred, filed as 5.0)

| SMILES | growth inhibition [1, 7] | growth inhibition [1, 8] | growth inhibition ([1]; at 50.0 µM) | growth inhibition [2, 7] | growth inhibition [2, 8] | growth inhibition ([2]; at 50.0 µM) | growth inhibition [3, 7] | growth inhibition [3, 8] | growth inhibition ([3]; at 50.0 µM) | growth inhibition [4, 7] | growth inhibition [4, 8] | growth inhibition ([4]; at 50.0 µM) | growth inhibition [5, 7] | growth inhibition [5, 8] | growth inhibition ([5]; at 50.0 µM) | growth inhibition [6, 7] | growth inhibition [6, 8] | growth inhibition ([6]; at 50.0 µM) |
| --- | --- | --- | --- | --- | --- | --- | --- | --- | --- | --- | --- | --- | --- | --- | --- | --- | --- | --- |
| CC(CN(C)C)C(/C=C/c1ccc(Cl)c(Cl)c1)=N\Nc1ccccc1 (configuration not stated) | 2% | 96% (active) | 54.1% | -3% | 98% (active) | 98.7% (active) | 3% | 99% (active) | 49.3% | 3% | 96% (active) | 47.1% | -1% | 91% (active) | 88.4% (active) | 9% | 96% (active) | 64.6% |
| O=C(NCCCl)Nc1c2ccccc2nc2ccccc12 | 15% | 65% | 72% (active) | 8% | 39% | 41% | 4% | 23% | 24.5% | 16% | 23% | 31.4% | -1% | 19% | 34.9% | 9% | 41% | 37% |
| COC(=O)[C@@H](O)[C@]1(C(=O)OC)C2O[C@@H](OC)[C@@H]1CCCCCC[C@H]2O | 21% | 11% | -2.05% | 10% | 11% | 0.45% | 10% | 17% | -6.85% | 17% | 29% | 2.1% | 18% | 13% | 8.85% | 19% | 12% | -1.95% |
| O=C(CC(O)(C(F)(F)F)C(F)(F)F)C(c1ccccc1)C(O)(C(F)(F)F)C(F)(F)F (configuration not stated) | 6% | 82% (active) | 71.8% (active) | 13% | 79% (active) | 91.5% (active) | -3% | 86% (active) | 84.2% (active) | 13% | 92% (active) | 90.5% (active) | -14% | 41% | 83.2% (active) | 5% | 93% (active) | 93.6% (active) |
| COC(=O)c1nc(Cl)nc(Cl)c1N | 8% | 95% (active) | 96.7% (active) | 14% | 95% (active) | 97.3% (active) | 11% | 92% (active) | 98.2% (active) | -3% | 92% (active) | 96% (active) | 7% | 95% (active) | 97.8% (active) | 11% | 96% (active) | 98.2% (active) |
| N#C/C(=C\NC(=S)C(N)=S)c1nc2ccccc2s1 | 21% | 97% (active) | 88.1% (active) | 28% | 99% (active) | 90.2% (active) | 7% | 97% (active) | 89.2% (active) | 30% | 97% (active) | 86.9% (active) | 22% | 98% (active) | 87.8% (active) | 52% | 97% (active) | 85.5% (active) |
| CC(=O)Nc1cc(Cl)c2c(c1)C(=O)c1ccccc1-2 | 64% | 82% (active) | 91.8% (active) | 34% | 61% | 14.6% | 43% | 77% (active) | 35.6% | 24% | 35% | -23.4% | 14% | 38% | 19.1% | 41% | 79% (active) | 33% |
| Cc1c2cnccc2c(C)c2c1c1ccccc1n2CCCN | 22% | 73% (active) | 91.7% (active) | 14% | 33% | 67.6% | 5% | 50% | 77.3% (active) | 17% | 32% | 72.3% (active) | 29% | 35% | 84.6% (active) | 16% | 58% | 82.1% (active) |
| CCOC(=O)C(=Cc1ccccc1)C(=O)OCC | 20% | 92% (active) | 73% (active) | 20% | 91% (active) | 88.8% (active) | 9% | 92% (active) | 92.6% (active) | 13% | 78% (active) | 69.5% | 48% | 94% (active) | 92.2% (active) | 12% | 94% (active) | 93.3% (active) |
